Test results reported in PubChem BioAssay.
Calls of active or inactive are those of the source. Unless noted, no rule for the calls is given here.

Experiments:
[1] = compounds binding Alexa647 anti-His antibody – biochemical, small-molecule microarray, 635 nm fluorescence, artefact control for SMM control protein annotation, primary screen (AID 1128); conditions: higher = more signal;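 also: score merges feature fluorescence with signal-to-noise for each printed compound spot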
[2] = tested on: Human papillomavirus type 1a E7 protein (residues 1-88); assay: HPV1a E7 small-molecule binders, primary screen, biochemical, small-molecule microarray, residues 1-88, 635 nm (AID 1129); conditions: small-molecule microarray binding, fluorescence 635 nm; higher = more signal
[3] = biological target: Focal adhesion kinase 1 (Homo sapiens) (UniProt Q05397); assay: PTK2 protein binding on printed compound slides – biochemical, small-molecule microarray, 635/667 nm fluorescence, BSA, DTT, primary screen (AID 1130); conditions: 635 nm fluorescence, higher = more signal;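 also: composite of spot emission at 667 nm and signal to noise over triplicate slides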
[4] = tested on: Fibrinogen (Alexa647-labelled); assay: Alexa647-fibrinogen binding to printed small molecules – biochemical, small-molecule microarray, 635/667 nm fluorescence, artefact control for SMM control-protein annotation, profiling panel (AID 1131); conditions: fibrinogen-A647 binding fluorescence, higher = more signal;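 also: z-score merges 667 nm fluorescence with per-spot signal-to-noise over triplicate slides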
[5] = biological target: Follistatin (Homo sapiens) (UniProt P19883); assay: FST protein binding to printed compounds – biochemical, small-molecule microarray, 635/667 nm fluorescence, primary screen (AID 1132); conditions: 635 nm fluorescence, higher = more signal
[6] = biological target: Fibroblast growth factor 2 (Homo sapiens) (UniProt P09038); assay: basic fibroblast growth factor binding to printed compounds – biochemical, small-molecule microarray, 635/667 nm fluorescence, primary screen (AID 1133); conditions: FGF2, fluorescence 635/667, higher = more signal
[7] = JC-1 mitochondrial potential readout, lung cancer cells – cell-based, A549, JC-1 fluorescence, basal, 24 h, 100 nL, profiling panel (AID 1138); conditions: higher = more signal;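 also: A549 lung adenocarcinoma cells under basal conditions with no added stimulus; test concentration not given here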
Lefty1 = Lefty1 protein binding to printed compounds – biochemical, small-molecule microarray, 635/667 nm fluorescence, primary screen (AID 1139); conditions: fluorescence 635/667, higher = more signal
[8] = tested on: wheat germ agglutinin (Triticum aestivum), Alexa647-labelled; assay: Alexa647-WGA lectin binding to printed small molecules – biochemical, small-molecule microarray, 635/667 nm fluorescence, artefact control for SMM control-protein annotation, profiling panel (AID 1140); conditions: WGA-A647 binding, 635 nm fluorescence, higher = more signal;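 also: score merges 667 nm feature emission with signal to noise over triplicate slides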
[9] = biological target: Luciferin 4-monooxygenase (Photinus pyralis) (UniProt P08659); assay: inhibition of purified Photinus pyralis luciferase – biochemical, luminescence, purified enzyme, 2006 set, primary screen (AID 1141); conditions: purified firefly luciferase, SteadyGlo luminescence, 30 min; higher = more signal, called active from +8 up or from −8 down;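 also: cell-free assay with purified firefly luciferase at 100 ng per well in PBS; test concentration not given here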
[10] = tested on: Wnt5a (protein binding on small-molecule microarray); assay: small molecules binding Wnt5a protein – biophysical, small-molecule microarray, 635/667 nm fluorescence, primary screen (AID 1142); conditions: 635 nm fluorescence, higher = more signal;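 also: fluorescence read at 667 nm with signal to noise per printed feature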
[11] = ATP-based viability of Huh7 replicon cells – cell-based, CellTiter-Glo luminescence, basal, 48 h, cytotoxicity control for HCV replication inhibitor project, primary screen (AID 1143); conditions: higher = more signal, called active from +8 up or from −8 down;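 also: Huh7 hepatoma cells carrying a hepatitis C replication reporter with no stimulus; test concentration not given here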
[12] = Pseudomonas biofilm growth suppression – PAO1 strain, BacTiter-Glo luminescence, LB-PBS, primary screen (AID 1144); conditions: P. aeruginosa PAO1 biofilm, 12 h, higher = more signal
[13] = basal CRE-LacZ reporter activity in PC12 – cell-based, unstimulated, primary screen (AID 1145); conditions: no forskolin, luminescence, 4.5 h, higher = more signal, called active from +8 up or from −8 down
[14] = forskolin-driven CRE-LacZ activity in PC12 – cell-based, CRE-LacZ reporter, forskolin-stimulated, primary screen (AID 1146); conditions: luminescence, 4.5 h, higher = more signal, called active from +8 up or from −8 down;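 also: PC12 cells with 6xCRE LacZ reporter stimulated by forskolin 10 µM; beta-galactosidase reporter signal reflecting CREB driven transcription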
[15] = biological target: Streptavidin (Streptomyces avidinii) (UniProt P22629); assay: compounds binding control protein streptavidin – biophysical, small-molecule microarray, 635/667 nm fluorescence, artefact control for SMM compound annotation, primary screen (AID 1147); conditions: higher = more signal;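 also: signal reflects streptavidin binding to arrayed compounds as a control protein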
[16] = probe aInhba binding on compound microarray – biochemical, small-molecule microarray, 635/667 nm fluorescence, primary screen (AID 1148); conditions: higher = more signal;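 also: score merges 667nm spot fluorescence with signal-to-noise for antibody binding to printed compounds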
Torsin-1A (Homo sapiens) [17] = biological target: Torsin-1A (Homo sapiens) (UniProt O14656); assay: TOR1A wild-type binding on microarray – cell lysate, small-molecule microarray, lysate, 635/667 nm, primary screen (AID 1149); conditions: COS7 hTOR1A-WT lysate, 635 nm fluorescence, higher = more signal
Torsin-1A (Homo sapiens) [18] = biological target: Torsin-1A (Homo sapiens) (UniProt O14656); assay: torsin A mutant lysate binding on microarrays – cell lysate, small-molecule microarray, COS7 lysate, 635/667 nm fluorescence, primary screen (AID 1150); conditions: COS7 hTOR1A mutant lysate, 635 nm fluorescence, higher = more signal;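 also: score pools 667 nm emission and signal to noise measuring lysate protein binding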
[19] = tested on: Sonic hedgehog protein (Shh); assay: Sonic hedgehog microarray binding compounds – biochemical, small-molecule microarray, 635/667 nm fluorescence, primary screen (AID 1151); conditions: 635 nm fluorescence, higher = more signal;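 also: Shh protein binding to compounds spotted on small-molecule microarray slides; score combines spot fluorescence intensity with signal-to-noise across triplicate slides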

Sequence of Streptavidin (Streptomyces avidinii) (P22629 whole entry, looked up): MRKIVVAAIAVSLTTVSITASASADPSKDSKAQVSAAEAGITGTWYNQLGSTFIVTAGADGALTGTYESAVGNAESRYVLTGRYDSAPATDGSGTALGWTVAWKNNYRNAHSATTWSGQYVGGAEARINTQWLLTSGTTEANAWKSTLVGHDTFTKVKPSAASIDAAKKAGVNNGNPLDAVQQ
Sequence of Follistatin (Homo sapiens) (P19883 whole entry, looked up): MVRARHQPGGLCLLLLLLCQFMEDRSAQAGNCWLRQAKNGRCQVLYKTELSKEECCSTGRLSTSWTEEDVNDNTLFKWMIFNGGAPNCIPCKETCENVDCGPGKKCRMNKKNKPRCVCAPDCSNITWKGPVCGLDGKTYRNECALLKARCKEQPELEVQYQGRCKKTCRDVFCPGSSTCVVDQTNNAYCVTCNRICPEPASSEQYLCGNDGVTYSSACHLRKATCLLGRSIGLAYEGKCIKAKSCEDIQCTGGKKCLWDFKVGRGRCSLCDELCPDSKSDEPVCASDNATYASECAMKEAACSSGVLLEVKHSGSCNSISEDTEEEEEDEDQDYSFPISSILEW
Sequence of Focal adhesion kinase 1 (Homo sapiens) (Q05397 whole entry, looked up): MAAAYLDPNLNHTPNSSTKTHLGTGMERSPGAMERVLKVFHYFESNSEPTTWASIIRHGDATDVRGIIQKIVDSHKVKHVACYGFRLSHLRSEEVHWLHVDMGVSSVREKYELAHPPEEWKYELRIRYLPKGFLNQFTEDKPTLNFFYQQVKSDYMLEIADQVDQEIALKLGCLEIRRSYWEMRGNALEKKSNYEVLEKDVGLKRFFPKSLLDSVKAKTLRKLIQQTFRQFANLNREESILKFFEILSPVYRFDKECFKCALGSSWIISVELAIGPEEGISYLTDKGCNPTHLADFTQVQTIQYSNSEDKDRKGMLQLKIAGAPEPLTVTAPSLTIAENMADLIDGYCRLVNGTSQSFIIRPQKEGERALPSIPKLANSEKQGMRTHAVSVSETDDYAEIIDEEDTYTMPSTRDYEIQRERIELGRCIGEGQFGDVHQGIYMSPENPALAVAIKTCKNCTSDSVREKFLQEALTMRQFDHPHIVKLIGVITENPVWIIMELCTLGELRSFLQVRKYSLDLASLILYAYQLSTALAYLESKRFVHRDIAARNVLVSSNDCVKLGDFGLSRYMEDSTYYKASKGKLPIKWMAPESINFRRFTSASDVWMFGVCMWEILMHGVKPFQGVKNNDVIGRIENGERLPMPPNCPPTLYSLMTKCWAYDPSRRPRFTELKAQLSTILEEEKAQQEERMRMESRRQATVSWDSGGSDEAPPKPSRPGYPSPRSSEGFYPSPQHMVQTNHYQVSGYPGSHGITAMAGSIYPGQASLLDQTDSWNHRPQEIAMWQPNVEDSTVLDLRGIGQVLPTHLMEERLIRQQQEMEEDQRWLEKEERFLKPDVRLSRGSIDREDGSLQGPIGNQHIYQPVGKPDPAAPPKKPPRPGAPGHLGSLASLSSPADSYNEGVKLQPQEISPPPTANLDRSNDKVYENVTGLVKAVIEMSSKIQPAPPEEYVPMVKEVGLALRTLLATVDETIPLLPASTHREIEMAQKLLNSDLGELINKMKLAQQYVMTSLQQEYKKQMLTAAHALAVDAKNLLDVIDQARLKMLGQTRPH
Sequence of Luciferin 4-monooxygenase (Photinus pyralis) (P08659 whole entry, looked up): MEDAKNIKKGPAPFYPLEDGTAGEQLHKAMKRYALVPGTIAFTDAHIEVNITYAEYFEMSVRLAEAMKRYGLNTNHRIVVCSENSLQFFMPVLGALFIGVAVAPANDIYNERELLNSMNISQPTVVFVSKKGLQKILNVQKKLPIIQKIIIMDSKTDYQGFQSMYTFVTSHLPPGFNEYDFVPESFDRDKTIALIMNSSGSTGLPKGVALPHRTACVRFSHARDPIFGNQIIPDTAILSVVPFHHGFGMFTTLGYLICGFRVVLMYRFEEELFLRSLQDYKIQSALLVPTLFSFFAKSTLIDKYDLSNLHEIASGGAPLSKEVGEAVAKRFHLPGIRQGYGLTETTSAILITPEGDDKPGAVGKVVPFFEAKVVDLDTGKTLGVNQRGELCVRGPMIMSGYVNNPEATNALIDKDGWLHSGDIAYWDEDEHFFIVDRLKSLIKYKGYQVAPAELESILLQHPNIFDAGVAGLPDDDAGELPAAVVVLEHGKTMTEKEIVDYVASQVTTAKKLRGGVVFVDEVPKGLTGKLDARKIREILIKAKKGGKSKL
Sequence of Fibroblast growth factor 2 (Homo sapiens) (P09038 whole entry, looked up): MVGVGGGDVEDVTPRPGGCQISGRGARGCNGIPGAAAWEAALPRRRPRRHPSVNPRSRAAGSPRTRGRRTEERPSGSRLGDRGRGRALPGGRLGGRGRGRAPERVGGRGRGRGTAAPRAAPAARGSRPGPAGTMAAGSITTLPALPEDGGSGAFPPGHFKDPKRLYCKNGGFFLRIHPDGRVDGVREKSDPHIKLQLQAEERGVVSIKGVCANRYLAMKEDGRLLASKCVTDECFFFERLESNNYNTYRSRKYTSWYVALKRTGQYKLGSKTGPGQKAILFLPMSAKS
Sequence of Torsin-1A (Homo sapiens) (O14656 whole entry, looked up): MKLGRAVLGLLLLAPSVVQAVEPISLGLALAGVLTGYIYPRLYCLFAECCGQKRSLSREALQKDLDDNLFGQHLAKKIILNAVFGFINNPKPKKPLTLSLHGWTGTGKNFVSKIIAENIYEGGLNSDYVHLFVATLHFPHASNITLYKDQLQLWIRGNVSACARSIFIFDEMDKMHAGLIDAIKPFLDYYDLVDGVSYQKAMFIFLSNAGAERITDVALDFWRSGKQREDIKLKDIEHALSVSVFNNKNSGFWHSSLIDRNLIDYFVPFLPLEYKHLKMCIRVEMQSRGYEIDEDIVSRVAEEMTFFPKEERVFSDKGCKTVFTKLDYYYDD

SMILES	composite z-score [1]	composite z-score [2]	composite z-score [3]	composite z-score [4]	composite z-score [5]	composite z-score [6]	z-score [7]	composite z-score (Lefty1)	composite z-score [8]	z-score [9]	composite z-score [10]	z-score [11]	z-score [12]	z-score [13]	z-score [14]	composite z-score [15]	composite z-score [16]	composite z-score (Torsin-1A (Homo sapiens) [17])	composite z-score (Torsin-1A (Homo sapiens) [18])	composite z-score [19]
COCCCNC(=O)[C@@]1(Sc2ccc(C)cc2)CC(=O)N(C2CCCCC2)[C@@H]1c1ccc(CO)cc1	0.624	-0.454	0.647	-1.08	-0.441	-0.511	-0.227	-1.63	-0.361	0.545 (inactive)	0.0421	-0.0515 (inactive)	-0.319 (inactive)	0.118 (inactive)	1.7 (inactive)	-0.749	-0.154	-1.51	-0.424	-0.911
CCOC(=O)C[C@H]1[C@H](OC(=O)c2ccc(C(=O)c3ccccc3)cc2)[C@@H](NC(=O)Cc2ccc(OC)cc2)c2cc(OCCCO)ccc2N1C(=O)c1ccccc1	0.305	0.498	0.15	0.157	-0.17	0.23	1.14	0.162	-0.337	0.449 (inactive)	0.328	-0.117 (inactive)	-0.0806 (inactive)	1.47 (inactive)	0.926 (inactive)	0.162	-0.0762	0.0313	0.337	0.622
COc1ccc([Si](C)(C)[C@@H]2[C@@H](CC(=O)N(CCO)Cc3ccccc3)O[C@]3(C(=O)N(c4ccccc4)c4ccccc43)[C@H]2C)cc1	1.13	1.14	0.437	0.874	1.07	0.716	0.0115	1.29	0.291	0.293 (inactive)	0.272	-7.08 (inactive)	-0.334 (inactive)	7.53 (inactive)	-2.26 (inactive)	0.675	-0.125	0.555	0.3	1.17
COC(=O)CCCCCCC(=O)Nc1ccc(NC(=O)CCCC[P+](c2ccccc2)(c2ccccc2)c2ccccc2)cc1	0.703	0.289	-0.507	-0.722	1.01	0.626	0.679	1.23	0.0334	1.3 (inactive)	0.38	-0.238 (inactive)	-0.873 (inactive)	0.575 (inactive)	-1.85 (inactive)	0.352	-0.0645	0.463	0.28	1.89
O=C1NC(=O)C2C1C=CC(C(O)CCc1ccccc1)N2Nc1ccc(Cl)cc1Cl (stereo not given)	0.371	1.18	1.11	0.363	0.0611	-0.83	-0.267	-0.556	1.07	0.369 (inactive)	0.564	-0.149 (inactive)	0.0136 (inactive)	0.243 (inactive)	0.0662 (inactive)	0.209	-0.0581	0.689	1.36	-0.625
CN(C)c1ccc(C(O)C2C=CC3C(=O)N(c4ccccc4)C(=O)C3N2Nc2ccc([N+](=O)[O-])cc2)cc1 (stereo not given)	1.35	1.19	-0.165	0.979	1.01	-0.181	-0.621	0.149	0.623	-0.421 (inactive)	0.0074	-0.619 (inactive)	0.108 (inactive)	0.49 (inactive)	-0.464 (inactive)	0.769	-0.0736	0.603	0.377	-0.13
C[N+](C)(C)CCCCCCNC(=O)[C@H]1C[C@H]2C(=O)NCC(=O)N2[C@H]1c1ccc(O)cc1	2.46	0.996	-0.0037	0.211	1.37	1.67	-1	1.59	0.195	0.836 (inactive)	0.119	-0.274 (inactive)	0.0567 (inactive)	-1.35 (inactive)	0.444 (inactive)	-0.337	-0.354	0.261	0.349	2.09
O=C1NC(=O)C2C1C=CC(C(O)c1ccco1)N2Nc1ccccn1 (stereo not given)	-0.324	-0.0286	-0.429	-0.17	0.292	-0.127	-0.109	-0.042	0.325	-1.42 (inactive)	0.0477	0.829 (inactive)	0.0748 (inactive)	-0.522 (inactive)	0.413 (inactive)	-0.124	-0.221	0.322	0.316	0.366
COC(=O)Cn1c(C(=O)N(C)C)cc2c1C[C@H]1CN(C(=O)c3ccccc3)[C@@](Cc3ccc(F)cc3)(C(=O)OC)[C@@H]21	2.12	1.02	1.25	0.19	-0.258	0.386	0.354	-0.278	1.3	0.897 (inactive)	0.398	-0.725 (inactive)	-0.625 (inactive)	0.207 (inactive)	-0.106 (inactive)	0.124	0.382	0.245	-0.068	-0.238
